Test results taken from PubChem BioAssay AID1159580 (chemical genetic matrix, 2015).
Out of some 5,500 compounds screened, about 2,000 (36%) were called active. Another 18% or so got no clear call; they are omitted. Cut-off read from the data, not from the text of the source: active = normalized growth mostly below about 0.91 (no sharp cut-off); inconclusive = no clear call, values can overlap the other calls; inactive = mostly above about 0.92. The list shows a part of the results.

Test: chemical genetic growth profiling, strain panel (AID 1159580);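 note: tested at 20 µM; growth read once vehicle control cultures reached saturation at 30 °C; 1 = growth at the plate median or of vehicle wells; lower values mean less growth of the strain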
Details: S. cerevisiae deletion strains, growth OD

Measured: normalized growth

CNC(=O)[C@H]1O[C@@H](n2cnc3c(N)ncnc32)C(O)[C@H]1O (stereo partly drawn)
inactive: locus YAL013W, strain DEP1, hits give low values 0.987 | locus YAL040C, strain CLN3, hits give low values 0.989 | locus YDR363W, strain ESC2, hits give low values 1.07 | locus YER002W, strain NOP16, hits give low values 0.973 | locus YGR078C, strain PAC10, hits give low values 1 | locus YMR263W, strain SAP30, hits give low values 0.985 | locus YNL128W, strain TEP1, hits give low values 0.983 | locus YNL175C, strain NOP13, hits give low values 0.984 | locus YNL197C, strain WHI3, hits give low values 0.997 | locus YNL224C, strain SQS1, hits give low values 0.996 | locus YNL322C, strain KRE1, hits give low values 1.02 | locus YOR083W, strain WHI5 (second series), hits give low values 1.02 | locus YPL241C, strain CIN2, hits give low values 0.976
